{"source": "PubChem BioAssay (NCATS)", "key": {"[1]": {"target": "Cytochrome P450 3A4 (Homo sapiens) (UniProt P08684)", "sequence (P08684 whole entry, looked up)": "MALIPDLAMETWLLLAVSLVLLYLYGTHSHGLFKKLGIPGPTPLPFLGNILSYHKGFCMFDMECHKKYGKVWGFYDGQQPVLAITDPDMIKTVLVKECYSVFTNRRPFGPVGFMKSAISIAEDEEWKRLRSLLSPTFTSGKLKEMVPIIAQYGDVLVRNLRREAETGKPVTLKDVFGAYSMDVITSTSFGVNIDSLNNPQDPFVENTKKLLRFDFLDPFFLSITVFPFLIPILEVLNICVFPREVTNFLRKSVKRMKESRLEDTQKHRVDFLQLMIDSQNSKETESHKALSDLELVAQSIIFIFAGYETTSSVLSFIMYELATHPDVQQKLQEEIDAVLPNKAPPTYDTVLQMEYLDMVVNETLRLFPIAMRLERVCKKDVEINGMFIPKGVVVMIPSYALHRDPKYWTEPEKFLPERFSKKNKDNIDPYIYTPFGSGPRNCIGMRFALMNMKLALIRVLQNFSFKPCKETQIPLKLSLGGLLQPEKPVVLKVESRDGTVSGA", "test": "qHTS Assay for Inhibitors and Substrates of Cytochrome P450 3A4 (AID 884); note: nearly all actives have a fitted effect of over 50% in size", "outline": "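20 nM human CYP3A4 with 25 uM Luciferin-PPXE (at KM) in 200 mM KPO4, preincubated 10 min with compound; NADPH regeneration started a 60 min RT reaction. Luciferin detected by luminescence, normalized to 57 uM ketoconazole as full inhibition.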"}, "[2]": {"test": "Confirmation and Secondary Assay for Modulators of Hemoglobin Beta Chain Splicing at IVS2 654 locus (AID 910)", "outline": "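HeLa cells stably expressing EGFP interrupted by β-globin IVS2-654 intron, seeded overnight in Opti-MEM/2% FCS, then treated 2 days at 37 °C. Restored splicing read as total peak GFP intensity per well by laser scanning cytometry (488 nm excitation, 500–520 nm emission); 500 nM antisense PNA as control.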"}, "[3]": {"test": "Confirmation and Secondary Assay for Modulators of Hemoglobin Beta Chain Splicing at IVS2 705 locus (AID 930)", "outline": "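Read-out: total peak GFP fluorescence per well (488 nm excitation, 500-520 nm emission) by laser-scanning cytometry. Cells: HeLa EGFP-705 splicing reporter, 2 days compound exposure in Optimem/2% FCS.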"}, "[4]": {"test": "qHTS Assay for Lipid Storage Modulators (AID 1519; calls by dose curve)", "conditions": "Drosophila S3 cells, BODIPY lipid droplet/cell ratio, laser cytometry, cells loaded with oleic acid", "outline": "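Cells seeded at 5,000 per well were treated with compounds over a concentration series and loaded with oleic acid (400 uM, as added). Lipid droplet fluorescence (488 nm excitation, 500-530 nm channel) was read by laser-scanning cytometry and normalized to 20 uM Triacsin C.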"}, "[5]": {"target": "ATP-dependent 6-phosphofructokinase (Trypanosoma brucei brucei) (UniProt O15648)", "sequence (O15648 whole entry, looked up)": "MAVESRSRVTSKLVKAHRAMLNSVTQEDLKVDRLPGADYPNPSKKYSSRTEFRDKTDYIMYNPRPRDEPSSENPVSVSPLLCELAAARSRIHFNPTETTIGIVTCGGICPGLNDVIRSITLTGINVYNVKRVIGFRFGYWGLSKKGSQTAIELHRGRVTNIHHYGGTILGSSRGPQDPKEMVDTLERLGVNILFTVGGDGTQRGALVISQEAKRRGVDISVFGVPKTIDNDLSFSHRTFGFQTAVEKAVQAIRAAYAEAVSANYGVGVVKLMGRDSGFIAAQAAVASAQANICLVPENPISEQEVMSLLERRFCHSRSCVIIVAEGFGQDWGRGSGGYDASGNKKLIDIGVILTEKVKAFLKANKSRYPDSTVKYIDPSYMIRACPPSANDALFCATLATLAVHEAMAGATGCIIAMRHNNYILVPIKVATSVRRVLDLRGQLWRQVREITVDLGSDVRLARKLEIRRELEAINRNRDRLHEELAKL", "test": "qHTS Assay to Find Inhibitors of T. brucei phosphofructokinase: hit validation (AID 492961)", "outline": "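Luminescence from ADP-Glo reports ADP generated as T. brucei PFK (1.25 nM) phosphorylates 0.5 mM fructose-6-phosphate using 0.1 mM ATP. Reactions ran 45 min at room temperature, pH 8.0.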"}, "[6]": {"target": "Ubiquitin carboxyl-terminal hydrolase 1 (Homo sapiens) (UniProt O94782)", "sequence (O94782 whole entry, looked up)": "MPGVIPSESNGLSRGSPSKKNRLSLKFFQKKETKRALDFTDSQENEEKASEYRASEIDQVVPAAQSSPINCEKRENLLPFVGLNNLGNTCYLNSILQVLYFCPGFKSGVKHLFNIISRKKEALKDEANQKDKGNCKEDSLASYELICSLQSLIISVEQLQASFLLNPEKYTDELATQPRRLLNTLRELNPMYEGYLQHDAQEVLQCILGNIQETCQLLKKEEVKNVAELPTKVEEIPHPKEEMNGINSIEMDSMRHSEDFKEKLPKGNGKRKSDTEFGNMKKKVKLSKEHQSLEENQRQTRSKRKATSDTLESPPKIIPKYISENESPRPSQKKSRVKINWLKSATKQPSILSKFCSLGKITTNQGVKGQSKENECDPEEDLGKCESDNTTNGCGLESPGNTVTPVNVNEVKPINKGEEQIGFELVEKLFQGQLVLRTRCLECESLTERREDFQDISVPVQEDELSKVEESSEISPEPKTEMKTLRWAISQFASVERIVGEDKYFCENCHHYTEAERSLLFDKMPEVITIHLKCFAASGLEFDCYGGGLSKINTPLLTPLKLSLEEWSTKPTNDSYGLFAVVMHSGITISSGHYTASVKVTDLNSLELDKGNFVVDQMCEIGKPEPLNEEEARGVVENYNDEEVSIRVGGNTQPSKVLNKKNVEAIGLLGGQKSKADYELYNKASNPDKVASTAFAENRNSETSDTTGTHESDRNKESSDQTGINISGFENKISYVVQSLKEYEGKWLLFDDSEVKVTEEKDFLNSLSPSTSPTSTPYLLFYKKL", "test": "Inhibitors of USP1/UAF1: Pilot qHTS (AID 504865);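 note: rhodamine fluorescence freed from ubiquitin-rhodamine substrate followed over time; top concentration of the series differs between compounds; nearly all actives have a fitted effect of over 35% in size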", "outline": "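USP1/UAF1 complex at 1 nM preincubated 15 min at room temperature with compound, then Ub-Rho substrate added at 150 nM final. Fluorescence (480/540 nm) read kinetically in 50 mM HEPES pH 7.8, 0.5 mM EDTA, 1 mM TCEP, 0.1 mg/ml BSA, 0.01% Tween-20.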"}, "[7]": {"target": "DNA dC->dU-editing enzyme APOBEC-3G (Homo sapiens) (UniProt Q9HC16)", "sequence (Q9HC16 whole entry, looked up)": "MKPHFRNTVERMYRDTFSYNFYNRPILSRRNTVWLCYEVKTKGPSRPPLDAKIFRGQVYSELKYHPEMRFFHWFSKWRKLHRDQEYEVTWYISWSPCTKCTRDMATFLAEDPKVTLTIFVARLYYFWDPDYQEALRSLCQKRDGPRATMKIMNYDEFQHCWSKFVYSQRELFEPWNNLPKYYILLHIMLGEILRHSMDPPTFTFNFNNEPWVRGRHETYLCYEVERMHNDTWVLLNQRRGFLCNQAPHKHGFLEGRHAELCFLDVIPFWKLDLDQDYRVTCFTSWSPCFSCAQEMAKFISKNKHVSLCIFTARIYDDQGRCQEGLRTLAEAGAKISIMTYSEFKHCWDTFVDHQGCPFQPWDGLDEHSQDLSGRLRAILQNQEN", "test": "qHTS for inhibitors of Vif-A3G interactions: Validation (AID 588379)", "outline": "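HeLa cells stably expressing Vif and A3G-eYFP, 700 cells/well, incubated overnight at 37 deg C, then exposed to compound overnight at 37 deg C. Inhibition of Vif-mediated degradation read as increased yellow fluorescence (Ex 488/Em 500-530) by laser-scanning cytometry.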"}, "[8]": {"target": "Luciferin 4-monooxygenase (Photinus pyralis) (UniProt P08659)", "sequence (P08659 whole entry, looked up)": "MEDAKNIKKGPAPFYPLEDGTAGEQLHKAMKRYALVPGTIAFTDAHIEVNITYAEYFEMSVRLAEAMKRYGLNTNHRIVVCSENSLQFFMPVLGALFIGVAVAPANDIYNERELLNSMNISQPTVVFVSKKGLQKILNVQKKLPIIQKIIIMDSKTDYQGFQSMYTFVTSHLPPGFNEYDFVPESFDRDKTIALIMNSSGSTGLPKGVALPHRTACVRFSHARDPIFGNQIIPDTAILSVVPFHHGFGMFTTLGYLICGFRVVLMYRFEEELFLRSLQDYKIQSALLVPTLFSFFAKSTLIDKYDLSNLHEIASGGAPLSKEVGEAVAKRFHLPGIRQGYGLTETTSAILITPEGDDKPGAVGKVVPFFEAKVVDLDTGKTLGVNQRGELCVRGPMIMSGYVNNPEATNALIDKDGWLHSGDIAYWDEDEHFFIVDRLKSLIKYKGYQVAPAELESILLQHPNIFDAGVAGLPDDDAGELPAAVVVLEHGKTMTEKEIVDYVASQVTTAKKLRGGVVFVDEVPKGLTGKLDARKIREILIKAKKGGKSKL", "test": "Biochemical firefly luciferase enzyme assay for NPC (AID 624030); note: nearly all actives have a fitted effect of over 70% in size", "outline": "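Purified P. pyralis luciferase at 10 nM in 50 mM Tris Acetate (final), luminescence read within 5 minutes of enzyme addition to compounds. Activity normalised to PTC124 versus DMSO; concentration-response curves classed by r2, magnitude and activity.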"}, "[9]": {"test": "S16 Schwann cell viability assay (CellTiter-Glo assay) (AID 624031);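 note: cellular ATP luminescence as a viability measure; nearly all actives have a fitted effect of over 70% in size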", "outline": "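Untransfected S16 rat Schwann cells; compound 24 h, 37 °C/5% CO2; CellTiter-Glo ATP luminescence. % activity vs no-cell wells and DMSO controls (0%); concentration-effect curves classed by r2, response magnitude, activity.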"}, "[10]": {"test": "S16 Schwann cell PMP22 intronic element firefly luciferase assay (AID 624032); note: nearly all actives have a fitted effect of over 30% in size", "outline": "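Rat S16 Schwann cells stably carrying firefly luciferase driven by a PMP22 intronic element, in 10% FBS, treated 24 h at 37 C. ONE-Glo luminescence normalized to PTC124 control and DMSO (0%); curves classed by r2, magnitude and activity.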"}, "[11]": {"test": "S16 Schwann cell PMP22 intronic element beta-lactamase assay (AID 624044; calls by dose curve; note: nearly all actives have a fitted effect of over 15% in size)", "outline": "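Rat S16 Schwann cells with beta-Lac driven by a PMP22 intronic element, compound-treated 24 h at 37 °C. LiveBLAzer FRET B/G read: 460 nm normalized to potassium clavulanate vs DMSO; 535 nm FRET as viability; concentration-effect curves classified.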"}, "[12]": {"test": "qHTS profiling for inhibitors of Plasmodium falciparum proliferation (AID 504749); note: nearly all actives have a fitted effect of over 60% in size", "conditions": "P. falciparum in erythrocytes, SYBR Green DNA, 72 h; at 28.7 µM (top of the series); parasite line B", "outline": "(§1)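 P. falciparum-infected erythrocytes (0.3% parasitemia, 2.5% hematocrit) incubated with compound 72 h at 37 C, 5% CO2. Parasite DNA detected by SYBR Green after lysis, overnight at room temperature; normalised to 0.29 uM artemisinin and DMSO.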"}, "3D7": {"test_system": "3D7", "test": "qHTS profiling for inhibitors of Plasmodium falciparum proliferation (AID 504749)", "conditions": "P. falciparum in erythrocytes, SYBR Green DNA, 72 h; series mostly up to 12.8 µM", "outline": "as §1"}, "7G8": {"test_system": "7G8", "test": "qHTS profiling for inhibitors of Plasmodium falciparum proliferation (AID 504749)", "conditions": "P. falciparum in erythrocytes, SYBR Green DNA, 72 h; series mostly up to 12.8 µM", "outline": "as §1"}, "AA1029": {"test_system": "AA1029", "test": "qHTS profiling for inhibitors of Plasmodium falciparum proliferation (AID 504749)", "conditions": "P. falciparum in erythrocytes, SYBR Green DNA, 72 h; series mostly up to 12.8 µM", "outline": "as §1"}, "AS120": {"test_system": "AS120", "test": "qHTS profiling for inhibitors of Plasmodium falciparum proliferation (AID 504749)", "conditions": "P. falciparum in erythrocytes, SYBR Green DNA, 72 h; series mostly up to 28.7 µM", "outline": "as §1"}, "ATS189": {"test_system": "ATS189", "test": "qHTS profiling for inhibitors of Plasmodium falciparum proliferation (AID 504749)", "conditions": "P. falciparum in erythrocytes, SYBR Green DNA, 72 h; series mostly up to 12.8 µM", "outline": "as §1"}, "ATS95": {"test_system": "ATS95", "test": "qHTS profiling for inhibitors of Plasmodium falciparum proliferation (AID 504749)", "conditions": "P. falciparum in erythrocytes, SYBR Green DNA, 72 h; series mostly up to 12.8 µM", "outline": "as §1"}, "C2A": {"test_system": "C2A", "test": "qHTS profiling for inhibitors of Plasmodium falciparum proliferation (AID 504749)", "conditions": "P. falciparum in erythrocytes, SYBR Green DNA, 72 h; series mostly up to 12.8 µM", "outline": "as §1"}, "CP185": {"test_system": "CP185", "test": "qHTS profiling for inhibitors of Plasmodium falciparum proliferation (AID 504749)", "conditions": "P. falciparum in erythrocytes, SYBR Green DNA, 72 h; series mostly up to 12.8 µM", "outline": "as §1"}, "CP191": {"test_system": "CP191", "test": "qHTS profiling for inhibitors of Plasmodium falciparum proliferation (AID 504749)", "conditions": "P. falciparum in erythrocytes, SYBR Green DNA, 72 h; series mostly up to 12.8 µM", "outline": "as §1"}, "CP194": {"test_system": "CP194", "test": "qHTS profiling for inhibitors of Plasmodium falciparum proliferation (AID 504749)", "conditions": "P. falciparum in erythrocytes, SYBR Green DNA, 72 h; series mostly up to 12.8 µM", "outline": "as §1"}, "CP201": {"test_system": "CP201", "test": "qHTS profiling for inhibitors of Plasmodium falciparum proliferation (AID 504749)", "conditions": "P. falciparum in erythrocytes, SYBR Green DNA, 72 h; series mostly up to 12.8 µM", "outline": "as §1"}, "CP203": {"test_system": "CP203", "test": "qHTS profiling for inhibitors of Plasmodium falciparum proliferation (AID 504749)", "conditions": "P. falciparum in erythrocytes, SYBR Green DNA, 72 h; series mostly up to 12.8 µM", "outline": "as §1"}, "CP211": {"test_system": "CP211", "test": "qHTS profiling for inhibitors of Plasmodium falciparum proliferation (AID 504749)", "conditions": "P. falciparum in erythrocytes, SYBR Green DNA, 72 h; series mostly up to 12.8 µM", "outline": "as §1"}, "CP215": {"test_system": "CP215", "test": "qHTS profiling for inhibitors of Plasmodium falciparum proliferation (AID 504749)", "conditions": "P. falciparum in erythrocytes, SYBR Green DNA, 72 h; series mostly up to 28.7 µM", "outline": "as §1"}, "CP217": {"test_system": "CP217", "test": "qHTS profiling for inhibitors of Plasmodium falciparum proliferation (AID 504749)", "conditions": "P. falciparum in erythrocytes, SYBR Green DNA, 72 h; series mostly up to 12.8 µM", "outline": "as §1"}, "CP237": {"test_system": "CP237", "test": "qHTS profiling for inhibitors of Plasmodium falciparum proliferation (AID 504749)", "conditions": "P. falciparum in erythrocytes, SYBR Green DNA, 72 h; series mostly up to 12.8 µM", "outline": "as §1"}, "CP238": {"test_system": "CP238", "test": "qHTS profiling for inhibitors of Plasmodium falciparum proliferation (AID 504749)", "conditions": "P. falciparum in erythrocytes, SYBR Green DNA, 72 h; series mostly up to 12.8 µM", "outline": "as §1"}, "CP247": {"test_system": "CP247", "test": "qHTS profiling for inhibitors of Plasmodium falciparum proliferation (AID 504749)", "conditions": "P. falciparum in erythrocytes, SYBR Green DNA, 72 h; series mostly up to 12.8 µM", "outline": "as §1"}, "CP250": {"test_system": "CP250", "test": "qHTS profiling for inhibitors of Plasmodium falciparum proliferation (AID 504749)", "conditions": "P. falciparum in erythrocytes, SYBR Green DNA, 72 h; series mostly up to 12.8 µM", "outline": "as §1"}, "CP252": {"test_system": "CP252", "test": "qHTS profiling for inhibitors of Plasmodium falciparum proliferation (AID 504749)", "conditions": "P. falciparum in erythrocytes, SYBR Green DNA, 72 h; series mostly up to 12.8 µM", "outline": "as §1"}, "CP256": {"test_system": "CP256", "test": "qHTS profiling for inhibitors of Plasmodium falciparum proliferation (AID 504749)", "conditions": "P. falciparum in erythrocytes, SYBR Green DNA, 72 h; series mostly up to 12.8 µM", "outline": "as §1"}}, "note": "Where “and” joins values, the source holds several entries; their conditions need not be identical. Equal values may be shown once. Records with an inconclusive call do not appear. A call without a number means that no potency is given here. Calls of active or inactive are those of the source. Unless noted, calls come from the whole dose curve; as a rule, active = well fitted curve in the direction sought with a large enough effect; inconclusive = small, poorly fitted or top-dose-only effect, or another doubt; inactive = no such curve, though single readings can be large; an effect the other way counts as inactive or inconclusive."}
{"smiles": "O=c1[nH]cnc2c1ncn2C1OC(CO)C(O)C1O", "note": "(stereo not given)", "values": [{"measurement": "Potency", "setting": "[1]", "result": "inactive"}, {"measurement": "Potency", "setting": "[2]", "result": "inactive"}, {"measurement": "outcome", "setting": "[3]", "result": "inactive"}, {"measurement": "activity change, negative = inhibition", "setting": "[4]; at 57.5 µM (top of the series)", "result": "5.69% (inactive) and -3.39% (inactive) and 2.45% (inactive)"}, {"measurement": "max response", "setting": "[4]; measured here: cell count channel max response", "result": "8.98% and -19.5% and -3.51%"}, {"measurement": "max response", "setting": "[4]; measured here: lipid channel max response", "result": "14% and -19.8% and 0.274%"}, {"measurement": "outcome", "setting": "[5]", "result": "inactive"}, {"measurement": "Potency", "setting": "[6]", "result": "inactive"}, {"measurement": "outcome", "setting": "[7]", "result": "inactive"}, {"measurement": "outcome", "setting": "[8]", "result": "inactive"}, {"measurement": "Potency", "setting": "[9]", "result": "inactive"}, {"measurement": "Potency", "setting": "[10]", "result": "inactive"}, {"measurement": "outcome", "setting": "[11]", "result": "inactive"}, {"measurement": "activity, negative = inhibition", "setting": "[12]", "result": "13.3% (inactive)"}, {"measurement": "Potency", "setting": "3D7", "result": "inactive"}, {"measurement": "Potency", "setting": "7G8", "result": "inactive"}, {"measurement": "Potency", "setting": "AA1029", "result": "inactive"}, {"measurement": "Potency", "setting": "AS120", "result": "inactive"}, {"measurement": "Potency", "setting": "ATS189", "result": "inactive"}, {"measurement": "Potency", "setting": "ATS95", "result": "inactive"}, {"measurement": "Potency", "setting": "C2A", "result": "inactive"}, {"measurement": "Potency", "setting": "CP185", "result": "inactive"}, {"measurement": "Potency", "setting": "CP191", "result": "inactive"}, {"measurement": "Potency", "setting": "CP194", "result": "inactive"}, {"measurement": "Potency", "setting": "CP201", "result": "inactive"}, {"measurement": "Potency", "setting": "CP203", "result": "inactive"}, {"measurement": "Potency", "setting": "CP211", "result": "inactive"}, {"measurement": "Potency", "setting": "CP215", "result": "inactive"}, {"measurement": "Potency", "setting": "CP217", "result": "inactive"}, {"measurement": "Potency", "setting": "CP237", "result": "inactive"}, {"measurement": "Potency", "setting": "CP238", "result": "inactive"}, {"measurement": "Potency", "setting": "CP247", "result": "inactive"}, {"measurement": "Potency", "setting": "CP250", "result": "inactive"}, {"measurement": "Potency", "setting": "CP252", "result": "inactive"}, {"measurement": "Potency", "setting": "CP256", "result": "inactive"}]}
